From ChEMBL document CHEMBL1157539, “Thousands of chemical starting points for antimalarial lead identification” (Nature, 2010) come the findings set out here.

Each structure is given as a SMILES string.

Common to all, as to type: functional
Experiment [1] concerns Plasmodium falciparum. Description: GSK_TCMDC: Inhibition of Plasmodium falciparum 3D7 in whole red blood cells, using parasite LDH activity as an index of growth. Test compounds present at 2uM.
Experiment [2] relates to Plasmodium falciparum. Description: GSK_TCMDC: Inhibition of Plasmodium falciparum Dd2 in whole red blood cells, using parasite LDH activity as an index of growth. Test compounds present at 2uM.
The subject of the next experiment is HepG2. Description: GSK_TCMDC: Percent inhibition of human HepG2 cell line. Test compounds present at 10uM.

The term Inhibition denotes the share of the control response that was lost under treatment. For the compound `CCS(=O)(=O)c1ccc(-c2cnc3[nH]cc(-c4ccc(N)cc4)c3c2)cc1`, the Inhibition in the experiment on Plasmodium falciparum [1] stood at 92%; in the experiment on Plasmodium falciparum [2] it was 99%; with HepG2 it was 24%.
Consider `O=C(NCCCCN1CCC(c2ccc3c(c2OCCCO)CCCC3)CC1)c1ccc(-c2ccc(C(F)(F)F)cc2)cc1`, for which the values for the Inhibition with Plasmodium falciparum [1], in the experiment with Plasmodium falciparum [2] and with HepG2 were 83%, 53% and 98%, respectively.
For `COc1cc(F)c2ncc(Cl)c(CCN3CCC(NCc4ccc5c(n4)NC(=O)CS5)CC3)c2c1.Cl`, in that order: 99%, 41% and 18%.
In the same order, the values of `CCCCOc1c(CNCCCCCCNCc2ccc3ccccc3c2OCCCC)ccc2ccccc12.CS(=O)(=O)O` are 96%, 89% and 99%.
For `CN(CCN(C)CC(O)c1ccc(Cl)c(Cl)c1)CC(O)c1ccc(Cl)c(Cl)c1.Cl` (stereo unspecified), in that order: 91%, 73% and 22%.
With `Cc1ccc(-n2c(C)nc3c(Nc4ccc(-c5ccncc5)cc4)ncnc32)c(C)c1`, the Inhibition in the experiment with Plasmodium falciparum [1] is on record as 99%; with Plasmodium falciparum [2], 99%; in the experiment on HepG2, 38%.
Turning to `O=[N+]([O-])c1ccc(C=NNc2nc3ccccc3[nH]2)cc1`, the Inhibition stood at 100% in the experiment with Plasmodium falciparum [1], 98% in the experiment with Plasmodium falciparum [2] and 11% in the experiment on HepG2.
For `COc1cccc(C(O)CNc2ccnc(Nc3ccc(Cl)cc3)n2)c1` (stereo unspecified), in that order: 99%, 46% and 31%.
In the same order, the values of `N#Cc1ccc(N/C(=N\c2ccc(-c3ccccc3)cc2)NCc2cccnc2)c(O)c1` are 100%, 46% and 2%.
In the same order, the values of `CCOc1ccccc1CNc1nccc(NCc2ccccc2OC)n1` are 87%, 66% and 50%.
Turning to `O=C(Nc1cccnc1)c1cc(-c2cc(Cl)ccc2O)n[nH]1`, the Inhibition in the experiment on Plasmodium falciparum [1] is given as 98%; in the experiment on Plasmodium falciparum [2], 85%; in the experiment on HepG2, 7%.
Regarding `CC(C)CCNCc1c(O)ccc2ccccc12`, the figures for the Inhibition with Plasmodium falciparum [1], in the experiment on Plasmodium falciparum [2] and with HepG2 were 95%, 51% and 9%, respectively.
For `CCCC(C)NC(=O)c1cnn(-c2ccc(C(C)(C)C)cc2)c1OCc1ccc(Br)cc1` (stereo unspecified), in that order: 84%, 64% and 17%.
In the same order, the values of `OC(CNC1CCCCC1)Cn1c2ccccc2c2ccccc21` (stereo unspecified) are 97%, 92% and 11%.
In the same order, the values of `O=C(NCc1ccc(Cl)c(Cl)c1)c1ccc(C2CCN(Cc3ccc4[nH]cnc4c3)CC2)cc1` are 100%, 31% and 1%.
Turning to `CC(=O)Nc1ccc(C(=O)Nc2cccc(-c3cccc(-c4nc5ccccc5[nH]4)c3)c2)cn1`, the Inhibition with Plasmodium falciparum [1] is reported as 100%; with Plasmodium falciparum [2] it was 100%; in the experiment on HepG2, 3%.
For the compound `Cc1cc(N[C@@H](Cc2ccccc2)C(=O)NCCc2ccccc2)nc(NCc2ccccc2C)n1.O=C(O)C(F)(F)F`, the Inhibition in the experiment with Plasmodium falciparum [1] came to 99%; in the experiment with Plasmodium falciparum [2], 85%; in the experiment with HepG2 it was 37%.
In the same order, the values of `CN(c1ccc2c(c1)nc(Nc1cc(C(C)(C)C)on1)n2C)c1ccnc(Nc2ccc(CS(C)(=O)=O)cc2)n1` are 89%, 13% and 77%.
In the same order, the values of `COc1cccc(NC(=O)NC2CCN(c3ccnc(Nc4cc(OC)c(OC)c(OC)c4)n3)C2)c1` (stereo unspecified) are 95%, 57% and 8%.
In the same order, the values of `COc1cc2nc(N3CCC(CNC(=O)c4ccc(OC(F)(F)F)cc4)CC3)nc(N)c2cc1OC.O=C(O)C(F)(F)F` are 100%, 98% and 16%.
With `O=C(/C=C/c1ccc(C(F)(F)F)cc1)NCCCCCN1CCN(C(=O)Nc2ccc(F)c(Cl)c2)CC1`, the Inhibition with Plasmodium falciparum [1] stood at 89%; in the experiment with Plasmodium falciparum [2] it was 0%; with HepG2, 35%.
Turning to `CCOc1ccc2[nH]c(C)cc(=NN=Cc3ccc(Cl)cc3)c2c1`, the Inhibition in the experiment with Plasmodium falciparum [1] was 100%; with Plasmodium falciparum [2], 100%; in the experiment on HepG2 it was 0%.
In the case of `Br.N=C1N=C(N)NC2(CCCCC2)N1OCCOc1ccc(Cc2ccccc2)cc1`, the Inhibition in the experiment with Plasmodium falciparum [1] is listed as 86%; in the experiment with Plasmodium falciparum [2], 22%; in the experiment with HepG2, 34%.
For the compound `CCOc1c(Br)cc(Cl)cc1CNCCCNc1nc2ccccc2[nH]1.Cl`, the Inhibition amounted to 98% with Plasmodium falciparum [1], 3% in the experiment with Plasmodium falciparum [2] and 27% in the experiment with HepG2.
`Br.N=C(N)Nc1nc(-c2cc(NC(=O)C(F)(F)F)cc([N+](=O)[O-])c2)cs1`: the Inhibition in the experiment with Plasmodium falciparum [1] is on record as 98%; with Plasmodium falciparum [2] it was 51%; with HepG2 it was 7%.
In the same order, the values of `O=C(CSc1nc(-c2ccccc2Cl)ns1)Nc1cccc(Cl)c1` are 96%, 89% and 0%.
Turning to `OC(CN(Cc1ccccc1)Cc1ccccc1)Cn1c2ccc(Cl)cc2c2cc(Cl)ccc21` (stereo unspecified), the Inhibition was determined as 89% in the experiment with Plasmodium falciparum [1], 95% with Plasmodium falciparum [2] and 5% in the experiment with HepG2.
In the same order, the values of `O=C(NC1CCN(c2ccnc3cc(Cl)ccc23)C1)c1ccc(C(F)(F)F)cc1.O=C(O)C(F)(F)F` (stereo unspecified) are 100%, 57% and 37%.
Take `c1ccc(CNc2nc(NCCN3CCCCC3)nc3ccccc23)cc1`: the figures for the Inhibition in the experiment on Plasmodium falciparum [1], in the experiment with Plasmodium falciparum [2] and with HepG2 were 87%, 8% and 19%, respectively.
For `CN1CCN=C1c1ccc(NC(=O)Nc2ccc(C3=NCCN3C)cc2)cc1.Cl`, in that order: 85%, 69% and 7%.
Take `CNC(=O)c1ccccc1Nc1nc(Nc2ccc(N3CCOCC3)cc2)ncc1Cl.Cl`: the Inhibition in the experiment on Plasmodium falciparum [1] amounted to 97%; in the experiment with Plasmodium falciparum [2], 97%; in the experiment with HepG2, 75%.
Turning to `C=C(C)CSc1nc2c(c(=O)n1CCc1ccccc1)C1(CCCC1)Cc1ccccc1-2`, the Inhibition with Plasmodium falciparum [1] was found to be 100%; in the experiment with Plasmodium falciparum [2] it was 80%; in the experiment with HepG2 it was 14%.
